Wnt bcat act: activators of Wnt/beta-catenin signaling. AID 743398. activation, % at 9.35 µM. 300,000 compounds, 1.2% hits. Wnt/beta-catenin reporter cell assay, activator, plate reader; in the data active = activation above about 30%, passing the limit was not always enough; inconclusive = no clear call, values can overlap the other calls;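 note: 0% = neutral control wells and 100% = positive control wells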
N-glyco inh: N-linked glycosylation inhibition; D54 ERlucT glycosylation luciferase reporter, 24 h; percent of 100 nM tunicamycin response; reporter increase, % at 12.5 µM; 360,000 compounds, 0.23% hits; AID 588692;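 active = mean luciferase reporter signal, scaled so untreated is 0 and the glycosylation-blocking control 100, at or above a set limit in every replicate; inconclusive = mean reaches the limit but not every replicate does; inactive = mean below the limit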;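 note: luciferase carries N-glycosylation sites so blocking glycosylation raises the light; 0% = median of neutral control wells and 100% = median of 100 nM tunicamycin wells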
PfHsp90 set2: growth inhibition of yeast expressing Plasmodium Hsp90 | S. cerevisiae expressing PfHsp90, BacTiter-Glo ATP, 48 h; yeast lacking PDR1 and PDR3 efflux regulators | inhibition, % at 9.4 µM | 310,000 compounds, 0.32% hits;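 active = every replicate shows inhibition above about 80%, whatever the replicate mean, limit read from the data; inconclusive = mean inhibition reaches the set limit but some replicate falls short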;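 note: 0% = DMSO neutral controls and 100% = 20 µM radicicol positive controls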
TRPM1 prom inh: inhibitors of MITF-driven TRPM1 promoter in melanoma cells; AID 488899; 330,000 compounds, 0.83% hits; inhibition, % at 12.5 µM; SK-MEL-5 TRPM1 promoter luciferase, 24 h;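 active = mean inhibition across replicates of 60% or more, whatever share of single replicates reaches that level; inconclusive = some that reach 60%, reason not given; inactive = mean inhibition across replicates below 60%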
MITF act: activators of MITF-driven TRPM1 promoter activity in SK-MEL-5 cells; 300,000 compounds, 0.75% hits; activation, % at 12.5 µM; SK-MEL-5 TRPM1-promoter luciferase, 24 h; % of positive control, neutral wells = 0;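 active = mean activation of at least 80% with every replicate also reaching 80%; inconclusive = mean reaches 80% but some replicate falls short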;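 note: 0% = neutral control wells and 100% = parthenolide positive control wells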
NSD2 inh: blocks human histone methyltransferase NSD2; O96028; NSD2 peptide methylation, AlphaScreen, 120 min; inhibition, % at 12.5 µM; 310,000 compounds, 0.54% hits; in the data active = inhibition above about 50%
An asterisk follows results filed as active; ? = inconclusive; nt = no result given. In the library only some 2.9% were active in any assay of this set; here they are far more common.

SMILES | Wnt bcat act | N-glyco inh | PfHsp90 set2 | TRPM1 prom inh | MITF act | NSD2 inh
CCOc1ncccc1C(=O)OCC(=O)Nc1cccc(C(C)=O)c1 | nt | -1 | -5 | 14 | -16 | 0
Oc1ccc(-c2nc3ccccc3s2)c(O)c1 | 58* | -1 | -5 | -61 | 56 | -3
O=C(C1CCCN(S(=O)(=O)c2cccc3ccccc23)C1)N1CCN(Cc2ccccc2)CC1 (stereo unspecified) | nt | nt | nt | nt | nt | 8
Cc1cc2c(c(=O)o1)[C@@]1(C(=O)N(C)c3cc(Br)ccc31)C1=C(CCCC1=O)O2 | 2 | nt | nt | nt | nt | nt
CCn1c(SCC(=O)Nc2ccccc2-c2ccccc2)nnc1-c1ccc(C)cc1 | nt | nt | nt | nt | nt | -5
COc1c(C(=O)NNC(=O)c2ccccc2)csc1Br | 39* | 1 | -2 | -59 | 59 | 0
O=c1cc2oc3cc(O)c(O)cc3c(-c3ccccc3O)c-2cc1O | nt | -3 | 21 | 6 | -5 | nt
COc1ccc(C(=O)CC(Nc2ccc([N+](=O)[O-])cc2)c2ccc(OC)cc2)cc1 (stereo unspecified) | 0 | -2 | 1 | -4 | 7 | -3
Cc1nn(-c2ccccn2)c2c1-c1nc(N)ncc1CC2 | 30 | -6 | -28 | -100 | 110* | -3
CCCCNC(=O)C[C@H]1C[C@@]2(C(=O)OC)C(=C[C@H](COCc3ccccc3)O[C@@H]2C)N(Cc2ccc3c(c2)OCO3)C1=O | -4 | nt | nt | nt | nt | nt
CCC1=C(CC2NCCc3ccccc32)CC2c3cc(OC)c(OC)cc3CCN2C1 (stereo unspecified) | -9 | -19 | -7 | 70* | nt | 2
Cn1cccc1C(=O)OCc1csc(-c2ccccc2)n1 | 71* | -15 | 8 | -18 | 22 | 3
O=C1c2ccccc2NC(c2ccc(-c3cccc(F)c3)o2)N1O (stereo unspecified) | 46* | -1 | nt | -84 | ? | nt
COc1cccc(F)c1C(C[N+](=O)[O-])c1c(N)n(C)c(=O)n(C)c1=O (stereo unspecified) | 6 | 3 | 103* | 67* | nt | 9
O=C(/C=C\Nc1ccc2c(c1)OCO2)c1ccc2c(c1)OCO2 | 34* | -8 | 7 | -13 | 13 | 0
C=CCNc1nc(-c2ccc([N+](=O)[O-])cc2)cs1 | 18 | -5 | 22 | -83 | 80 | 1
COc1ccc(CCNC(=O)C2CCN(S(=O)(=O)c3ccc(C)cc3)CC2)cc1OC | 62* | 0 | 11 | 4 | -6 | -2
C/C(=N/NC(=O)c1ccncc1)c1ccc(NC(=O)c2ccc(Cl)cc2Cl)cc1 | 24 | -1 | -2 | -79 | 88* | 2
Cc1ccc2cc(NC(=O)c3ccccc3C)ccc2n1 | 0 | 0 | 21 | -93 | 100* | -1
C/C(=N\NC(=O)c1cc(C)nc2ccccc12)c1ccccn1 | 1 | -16 | -4 | 89* | -88 | 2
Cc1cc(NC(=O)c2ccc([N+](=O)[O-])o2)ccc1NC(=O)c1ccco1 | ? | -19 | -2 | 77* | -74 | 13
COc1ccc(C(=O)C[n+]2cn(C(F)F)c3ccccc32)c(F)c1 | 14 | 3 | nt | -11 | 13 | 43
Cc1ccc(NC(=O)Nc2ccc3c(c2)OCO3)c(OC(F)F)c1 | 38* | -5 | 10 | -104 | 106* | -1
CCOc1ccc(OCCC(=O)N(CC)CC(=O)Nc2c(F)cccc2F)cc1 | 0 | -3 | -26 | -6 | 9 | 0
COC(=O)C1=CC[C@@H](NC(=O)OC(C)(C)C)[C@H](O)[C@H]1O[Si](C)(C)C(C)(C)C | nt | nt | nt | nt | nt | -2
SMILES | Wnt bcat act | N-glyco inh | PfHsp90 set2 | TRPM1 prom inh | MITF act | NSD2 inh
O=C1c2ccccc2-c2onc3ccc(NCc4ccco4)c1c23 | nt | 7 | 19 | 23 | -25 | nt
O=C1C(Cl)=C(Nc2ccccc2O)C(=O)N1c1ccccc1 | 55* | 4 | nt | -13 | nt | -1
Cc1ccc2c(c1)N(CCCC(=O)N(C)Cc1ccccc1F)C(=O)CO2 | nt | nt | nt | nt | nt | -2
COC(=O)N1C[C@H](O)[C@H](O)C[C@@H]1c1ccccc1Br | 6 | nt | nt | nt | nt | nt
Clc1cccc(CNc2ccn3nc(-c4ccco4)cc3n2)c1 | -2 | -3 | nt | nt | nt | -2
O=C(CC(C(=O)c1ccccc1)c1ccccc1)c1ccccc1 (stereo unspecified) | 6 | -3 | -19 | 1 | 4 | -7
Cc1c(NC(=O)CNCc2ccc3c(c2)OCO3)c(=O)n(-c2ccccc2)n1C | -6 | 1 | 5 | -7 | 4 | 0
CC1CCC(C(C)C)C(OC(=O)COC(=O)c2cc(O)ccc2N)C1 (stereo unspecified) | 34* | 5 | -27 | 12 | -11 | -2
COc1ccc2c(c1)N[C@@](CCNC=O)(c1[nH]c3ccccc3c1CCNC=O)C2=O | nt | nt | nt | nt | nt | 2
CCN(CC)C(=S)SCC(=O)c1ccccc1 | nt | -7 | -8 | -31 | nt | -2
CN1CCN(S(=O)(=O)c2cccc(C(=O)Nc3ccccc3N3CCOCC3)c2)CC1 | -3 | 0 | 7 | -1 | 1 | -1
Cn1c(-c2cccc3ccccc23)n[nH]c1=S | nt | 4 | -13 | -4 | 2 | 1
COc1ccc(/C(C#N)=C/c2ccccn2)cc1 | 33* | -3 | 1 | -80 | 79 | -8
O=C(O)c1ccc(N/N=C/C2=Cc3ccccc3OC2)cc1 | 41* | 0 | 72 | -129 | 138* | nt
Cc1ccc(-n2c(SCc3ccc(Cl)c(Cl)c3)nnc2-c2ccc(C(C)(C)C)cc2)cc1 | nt | nt | nt | nt | nt | 3
C[C@H](CO)N1C[C@H](C)[C@@H](CN(C)S(C)(=O)=O)Oc2ccc(NS(=O)(=O)c3cn(C)cn3)cc2C1=O | -2 | 3 | 8 | -2 | 3 | nt
Cn1cccc1C(=O)NCC1COc2ccccc2O1 (stereo unspecified) | ? | 0 | nt | -100 | 88* | nt
COc1ccc(-n2cc(-c3ccc(C)cc3)[n+]3c2SCC3)cc1 | nt | 0 | -2 | 71* | -69 | -1
Cc1ccc(NC(=O)CN(C)C(=O)Cn2ncc(Cl)c(Cl)c2=O)cc1 | nt | -16 | 11 | 90* | -91 | 6
O=C(O)c1cccc(COc2ccc3c(c2)CCC3)c1 | -8 | -10 | -4 | 96* | -95 | 1
c1ccc(-c2cc3nccc(-c4ccccn4)n3n2)cc1 | 19 | -3 | -19 | -122 | 127* | -13
CC(C)(C)C(=O)N1CCN(c2nc3ccccc3s2)CC1 | 20 | -3 | -1 | -123 | 122* | -2
C=CC(=O)N1C/C(=C/c2ccc(F)cc2)C(=O)/C(=C\c2ccc(F)cc2)C1 | -9 | -18 | 15 | 96* | -96 | 3
Cc1cc(C(=O)COC(=O)C2=COCCO2)c(C)n1-c1cccc(F)c1 | 2 | -14 | nt | -104 | 107* | 23

Screening results deposited in PubChem by Broad Institute.
